Screening results: PubChem, ICCB-Longwood Screening Facility, Harvard Medical School
The full list was thinned out, with hits kept by preference.
MgrA DNA FP: alters Staphylococcus aureus MgrA binding to DNA; fluorescence polarization; inhibition, % (test concentration not listed); hit rate 0.13% among 84,000; AID 602314; in the data active = inhibition above about 30%, passing the limit was not always enough;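 also: 0% = protein plus DNA without compound and 100% = DNA alone without protein; higher means less MgrA bound to DNA so lower polarization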
Active calls of the source: *.

SMILES | MgrA DNA FP
CC(C)c1ccc(NC(=O)CNS(=O)(=O)c2ccccc2)cc1 | 2
CC(C)c1ccc([C@@H]2Nc3ccc(C(=O)O)cc3[C@@H]3C=CC[C@@H]32)cc1 | 47*
O=C(CCC(=O)c1ccc(Cl)cc1)OCc1ccc(F)cc1 | -2
CCC(=O)Nc1ccc(C(=O)CSc2ncc(C#N)c(N)n2)cc1OC | 3
C=CCn1c(CNC(=O)c2cccs2)nnc1SCC(=O)Nc1nc2ccccc2s1 | 0
Cc1cc(C)c(C#N)c(SCc2cccnc2)n1 | 0
O=C1c2cccc3c(N4CCCC4)ccc(c23)C(=O)N1c1ccccc1 | 2
O=C(Nc1ccc(N2CCCCC2)cc1)c1ccncc1 | 2
O=S(=O)(c1ccc2nsnc2c1)N1CCCCC1c1cccnc1 (stereo not drawn) | -2
O=C1CC(=O)c2ccc3c4c(ccc1c24)C(=O)CC3=O | 93*
CN1CCCc2cc(CN)ccc21 | 63*
CN1CCCc2cc(/C=C3\CC/C(=C/c4ccc5c(c4)N(C)CCC5)C3=O)ccc21 | 18
CCOC(=O)c1ccc2c(c1)C1C=CCC1C(c1ccc(Cl)cc1Cl)N2 (stereo not drawn) | -3
CCCOc1ccc(C2C(C(=O)OCCOC)=C(C)NC3=C2C(=O)CC(c2ccccc2)C3)cc1OC (stereo not drawn) | 4
Cn1c(SCC(=O)c2ccc(F)cc2)nnc1-c1ccco1 | -4
CCn1c(SCC(=O)c2ccccc2)nnc1-c1ccco1 | -1
O=S(=O)(c1ccc2c(c1)OCCO2)N1CCCCC1c1cccnc1 (stereo not drawn) | 58*
c1cc(CNc2ccc(N3CCCC3)cc2)ccn1 | 97*
COc1cc(NC(=O)CC(CC(=O)O)c2ccc(C(F)(F)F)cc2)cc(OC)c1 (stereo not drawn) | 2
CC(C)c1ccc(S(=O)(=O)Nc2cc(SCC(=O)O)c(O)c3ccccc23)cc1 | 90*
COCC(=O)Oc1ccc2c(C)c(Cc3ccc(F)cc3)c(=O)oc2c1 | 0
O=C(O)c1cc2c3c(c1)C1C=CCC1C(c1ccccc1F)N3CC1CC=CC21 (stereo not drawn) | 74*
COc1cc(S(=O)(=O)Nc2ccc(NC(C)=O)cc2)ccc1F | 1
O=C1/C(=C/c2ccc(Br)cc2)C=C(c2ccccc2)N1c1ccccc1O | 18
